{"source": "PubChem BioAssay AID624101", "about": "(Broad Institute, 2012)", "note": "About 120 (0.17%) of roughly 70,000 compounds were called active. Only a selection was taken, and actives are over-represented in it overall. Values without a mark were called inactive. Rule as the data show it: active = inhibition above about 34%; inconclusive = no clear call, values can overlap the other calls; inactive = below about 11%."}
{"biological_target": "Isocitrate dehydrogenase [NADP] cytoplasmic (Homo sapiens) (UniProt O75874)", "sequence (O75874 whole entry R132H)": "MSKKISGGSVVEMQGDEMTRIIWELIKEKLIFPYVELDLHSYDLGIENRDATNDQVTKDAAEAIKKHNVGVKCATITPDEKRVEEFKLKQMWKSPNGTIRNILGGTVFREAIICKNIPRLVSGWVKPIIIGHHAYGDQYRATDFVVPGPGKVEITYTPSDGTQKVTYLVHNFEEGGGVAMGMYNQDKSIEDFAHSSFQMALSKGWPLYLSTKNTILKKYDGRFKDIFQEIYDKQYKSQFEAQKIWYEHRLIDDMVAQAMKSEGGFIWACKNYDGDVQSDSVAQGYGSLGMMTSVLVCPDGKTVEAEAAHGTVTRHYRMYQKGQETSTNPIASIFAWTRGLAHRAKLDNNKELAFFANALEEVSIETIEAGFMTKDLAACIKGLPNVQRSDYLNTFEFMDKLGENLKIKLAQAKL", "experiment": "PubChem AID 624101;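 also: 0% = DMSO and 100% = no enzyme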", "details": "IDH1 R132H reductase, diaphorase/resazurin fluorescence, 60 min; at 10 µM; active compounds read high"}
{"compound": "O=C(N[C@H]1CC[C@@H](CCNS(=O)(=O)c2ccccc2)O[C@@H]1CO)c1cnccn1", "inhibition": "-0.078%"}
{"compound": "CS(=O)(=O)Nc1ccc2c(c1)[C@H]1C[C@H](CC(=O)NC3CCCC3)O[C@@H](CO)[C@H]1O2", "inhibition": "-0.18%"}
{"compound": "CCCNC(=O)N1C[C@H](C)[C@H](OC)CN(C)C(=O)c2cc(NC(=O)CC)ccc2OC[C@H]1C", "inhibition": "-0.059%"}
{"compound": "O=C(NCCCn1ccnc1)c1cnn2c(C(F)(F)F)cc(-c3ccccc3)nc12", "inhibition": "42.5% (active)"}
{"compound": "O=C(C[C@@H]1C=C[C@H](NC(=O)c2ccc3c(c2)OCO3)[C@H](CO)O1)NCc1ccc(Oc2ccccc2)cc1", "inhibition": "-0.347%"}
{"compound": "CO[C@H]1CN(C)C(=O)c2cc(NC(=O)C3CC3)ccc2OC[C@H](C)N(C(=O)CN(C)C)C[C@H]1C", "inhibition": "0.155%"}
{"compound": "CO[C@@H]1CN(C)C(=O)c2ccc(NC(=O)C3CCCC3)cc2OC[C@H](C)NC[C@@H]1C", "inhibition": "-0.326%"}
{"compound": "O=C(C[C@H]1CC[C@@H](NC(=O)Nc2ccc(C(F)(F)F)cc2)[C@H](CO)O1)NCc1cc(F)cc(F)c1", "inhibition": "0.19%"}
{"compound": "CO[C@@H](CN(C)S(=O)(=O)c1ccccc1)[C@@H](C)CN(Cc1ccccc1Cl)[C@H](C)CO", "inhibition": "-0.567%"}
{"compound": "CN(C)C(=O)C[C@@H]1C=C[C@H](NC(=O)Nc2cccc(F)c2)[C@H](CO)O1", "inhibition": "0.0155%"}
{"compound": "Cc1cccc(S(=O)(=O)N[C@H]2CC[C@@H](CCNS(=O)(=O)c3ccccc3F)O[C@H]2CO)c1", "inhibition": "0.059%"}
{"compound": "CCCC(=O)Nc1ccc2c(c1)OC[C@H](C)N(S(=O)(=O)c1cn(C)cn1)C[C@@H](C)[C@H](OC)CN(C)C2=O", "inhibition": "-0.504%"}
{"compound": "O=C(C[C@@H]1C[C@@H]2c3cc(NC(=O)C4CCC4)ccc3O[C@@H]2[C@@H](CO)O1)NCc1ccccc1", "inhibition": "0.171%"}
{"compound": "CCC(=O)Nc1ccc2c(c1)C(=O)N(C)C[C@H](OC)[C@H](C)CN(Cc1ccccc1F)[C@H](C)CO2", "inhibition": "0.217%"}
{"compound": "COCc1cn(CC[C@H]2CC[C@H](NC(=O)c3ccncc3)[C@H](CO)O2)nn1", "inhibition": "0.111%"}
{"compound": "CO[C@@H]1CN(C)C(=O)c2cc(NS(C)(=O)=O)ccc2OC[C@@H](C)N(C(=O)C2CCC2)C[C@@H]1C", "inhibition": "-0.303%"}
{"compound": "O=C(C[C@H]1C[C@@H]2c3cc(NC(=O)CC4CC4)ccc3O[C@@H]2[C@H](CO)O1)NCc1cccnc1", "inhibition": "-0.193%"}
{"compound": "CO[C@@H]1CN(C)C(=O)c2ccc(NS(C)(=O)=O)cc2OC[C@H](C)N(C(=O)C2CC2)C[C@H]1C", "inhibition": "-0.15%"}
{"compound": "CO[C@@H]1CN(C)C(=O)c2ccc(NS(=O)(=O)c3cccc(Cl)c3)cc2OC[C@H](C)NC[C@H]1C", "inhibition": "-0.827%"}
{"compound": "CN(C)C(=O)C[C@@H]1C[C@@H]2c3cc(NC(=O)c4ccc5c(c4)OCO5)ccc3O[C@@H]2[C@H](CO)O1", "inhibition": "-0.927%"}
{"compound": "O=C(N[C@H]1CC[C@@H](CCNS(=O)(=O)c2ccc(F)cc2)O[C@@H]1CO)c1ccccn1", "inhibition": "0.234%"}
{"compound": "C[C@@H]1CN([C@H](C)CO)S(=O)(=O)c2ccc(C3=CCCC3)cc2O[C@H]1CN(C)C(=O)c1ccccc1", "inhibition": "1.4%"}
{"compound": "O=C(C[C@H]1C=C[C@@H](NC(=O)NC2CCCCC2)[C@@H](CO)O1)NCc1ccc(Cl)cc1", "inhibition": "0.05%"}
{"compound": "CO[C@@H]1CN(C)C(=O)c2cc(NC(=O)c3ccccc3F)ccc2OC[C@H](C)NC[C@@H]1C", "inhibition": "0.217%"}
{"compound": "O=C(C[C@@H]1C[C@@H]2c3cc(NC(=O)C4CCOCC4)ccc3O[C@@H]2[C@H](CO)O1)NCc1ccncc1", "inhibition": "-0.106%"}
{"compound": "CO[C@H]1CN(C)C(=O)c2cc(NS(=O)(=O)CC(F)(F)F)ccc2OC[C@@H](C)N(Cc2nccs2)C[C@@H]1C", "inhibition": "0.457%"}
{"compound": "Cc1ccc(-c2cnc3c(c2)C(=O)N([C@@H](C)CO)C[C@H](C)[C@H](CN(C)C(=O)c2cccnc2)O3)cc1", "inhibition": "-1.23%"}
{"compound": "Cc1ccc(S(=O)(=O)NCC[C@@H]2CC[C@H](NC(=O)CC3CC3)[C@H](CO)O2)cc1", "inhibition": "-0.044%"}
{"compound": "C[C@@H]1CN([C@@H](C)CO)C(=O)c2cc(-c3ccccc3F)cnc2O[C@H]1CN(C)C(=O)C1CC1", "inhibition": "0.564%"}
{"compound": "CC(=O)N(C)C[C@@H]1Oc2cc(-c3cncnc3)ccc2S(=O)(=O)N([C@@H](C)CO)C[C@H]1C", "inhibition": "1.05%"}
{"compound": "CO[C@H]1CN(C)C(=O)c2ccc(NC(=O)C3CC3)cc2OC[C@@H](C)N(C(=O)c2ccccn2)C[C@@H]1C", "inhibition": "0.315%"}
{"compound": "COCCNC(=O)C[C@H]1C[C@H]2c3cc(NS(C)(=O)=O)ccc3O[C@H]2[C@H](CO)O1", "inhibition": "-0.133%"}
{"compound": "CN(C)C(=O)C[C@@H]1CC[C@@H](NS(=O)(=O)c2ccccc2)[C@H](CO)O1", "inhibition": "-0.243%"}
{"compound": "Cc1ccc(S(=O)(=O)N[C@H]2C=C[C@@H](CC(=O)NCCc3ccncc3)O[C@@H]2CO)cc1", "inhibition": "-0.308%"}
{"compound": "COc1cccc(S(=O)(=O)Nc2ccc3c(c2)C(=O)N(C)C[C@@H](OC)[C@H](C)CN(C(=O)Cc2cccnc2)[C@H](C)CO3)c1", "inhibition": "0.018%"}
{"compound": "O=C(Nc1ccc(C(F)(F)F)cc1)N[C@@H]1CC[C@H](CCNC(=O)c2ccccc2F)O[C@H]1CO", "inhibition": "0.069%"}
{"compound": "CO[C@H]1CN(C)C(=O)c2ccc(NS(=O)(=O)c3cn(C)cn3)cc2OC[C@H](C)N(C)C[C@H]1C", "inhibition": "-0.0025%"}
{"compound": "O=C(C[C@@H]1C[C@H]2c3cc(NC(=O)Nc4ccccc4F)ccc3O[C@H]2[C@@H](CO)O1)NC1CCCCC1", "inhibition": "-0.261%"}
{"compound": "CN1CCN(C(=O)C[C@@H]2C[C@H]3c4cc(NC(=O)NC5CCCC5)ccc4O[C@H]3[C@H](CO)O2)CC1", "inhibition": "-0.193%"}
{"compound": "C[C@@H]1CN([C@H](C)CO)C(=O)c2cc(-c3ccccc3)cnc2O[C@H]1CN(C)C(=O)Nc1ccccc1", "inhibition": "-0.031%"}
{"compound": "C[C@@H]1CN([C@@H](C)CO)C(=O)Cc2cc(NC(=O)CCCCCC(=O)Nc3ccccc3N)ccc2O[C@H]1CN(C)C(=O)Nc1ccc(C(F)(F)F)cc1", "inhibition": "0.304%"}
{"compound": "CCCc1cn(CC[C@@H]2CC[C@@H](NS(=O)(=O)c3ccccc3Cl)[C@@H](CO)O2)nn1", "inhibition": "-0.18%"}
{"compound": "COCC(=O)Nc1ccc2c(c1)C(=O)N(C)C[C@@H](OC)[C@@H](C)CN(C(=O)c1ccccc1)[C@@H](C)CO2", "inhibition": "0.0325%"}
{"compound": "Cc1ccc(S(=O)(=O)NCC[C@H]2CC[C@@H](NC(=O)C3CCOCC3)[C@@H](CO)O2)cc1", "inhibition": "0.168%"}
{"compound": "CO[C@H]1CN(C)C(=O)c2cc(NC(=O)c3ccccc3)ccc2OC[C@H](C)NC[C@H]1C", "inhibition": "0.304%"}
{"compound": "O=C(C[C@H]1C=C[C@H](NC(=O)CC2CC2)[C@H](CO)O1)NCc1ccc(Cl)cc1", "inhibition": "-0.172%"}
{"compound": "O=C(NCc1cccnc1)c1cnn2c(C(F)F)cc(-c3ccccc3)nc12", "inhibition": "-0.254%"}
{"compound": "CO[C@H]1CN(C)C(=O)c2ccc(NC(=O)c3ccc4c(c3)OCO4)cc2OC[C@@H](C)NC[C@@H]1C", "inhibition": "0.0335%"}
{"compound": "CCC(=O)N(C)C[C@@H]1Oc2ncc(-c3ccccc3OC)cc2C(=O)N([C@@H](C)CO)C[C@@H]1C", "inhibition": "-0.321%"}
{"compound": "O=C(C[C@@H]1C=C[C@@H](NC(=O)c2ccccc2)[C@H](CO)O1)NCCc1ccncc1", "inhibition": "0.0765%"}
{"compound": "CO[C@@H]1CN(C)C(=O)c2cc(NC(C)=O)ccc2OC[C@H](C)N(Cc2ccccn2)C[C@H]1C", "inhibition": "0.0735%"}
{"compound": "Cc1noc(C)c1NC(=O)N(C)C[C@H]1Oc2ccc(NS(=O)(=O)c3ccc(Cl)cc3)cc2CC(=O)N([C@H](C)CO)C[C@@H]1C", "inhibition": "0.108%"}
{"compound": "CO[C@H]1CN(C)C(=O)c2ccc(NC(=O)NC(C)C)cc2OC[C@H](C)N(Cc2cncnc2)C[C@@H]1C", "inhibition": "0.214%"}
{"compound": "CC(C)CC#Cc1ccc2c(c1)O[C@@H](CN(C)C(=O)c1ccccn1)[C@@H](C)CN([C@H](C)CO)S2(=O)=O", "inhibition": "-2.87%"}
{"compound": "CCC(=O)N(C)C[C@H]1Oc2cc(C#CCC(C)C)ccc2S(=O)(=O)N([C@H](C)CO)C[C@H]1C", "inhibition": "-0.831%"}
{"compound": "CO[C@@H]1CN(C)C(=O)c2ccc(NS(C)(=O)=O)cc2OC[C@@H](C)N(C(=O)C2CCOCC2)C[C@@H]1C", "inhibition": "-0.272%"}
{"compound": "Cc1ccc(-c2ccc3c(c2)O[C@@H](CN(C)C(=O)CC2CC2)[C@@H](C)CN([C@@H](C)CO)S3(=O)=O)cc1", "inhibition": "-0.129%"}
{"compound": "O=C(C[C@H]1C[C@H]2c3cc(NS(=O)(=O)c4ccc(F)cc4)ccc3O[C@H]2[C@H](CO)O1)NCc1cc(F)ccc1F", "inhibition": "-0.236%"}
{"compound": "COc1ccccc1-c1cn(CC[C@H]2CC[C@@H](NC(=O)CCN3CCCCC3)[C@@H](CO)O2)nn1", "inhibition": "-0.639%"}
{"compound": "CCCc1cn(CC[C@@H]2CC[C@H](NS(=O)(=O)c3ccccc3Cl)[C@H](CO)O2)nn1", "inhibition": "-0.0115%"}
{"compound": "O=C(Nc1ccccc1F)N[C@@H]1CC[C@H](CC(=O)N2CCCCC2)O[C@H]1CO", "inhibition": "0.211%"}
{"compound": "CC(C)NC(=O)N[C@H]1CC[C@@H](CC(=O)NCc2ccc(Oc3ccccc3)cc2)O[C@@H]1CO", "inhibition": "-0.181%"}
{"compound": "COCC(=O)N(C)C[C@H]1Oc2cc(C#CC3CCCC3)ccc2S(=O)(=O)N([C@H](C)CO)C[C@@H]1C", "inhibition": "-1.42%"}
{"compound": "C[C@@H]1CN([C@H](C)CO)S(=O)(=O)c2ccc(-c3ccc(C(=O)N(C)C)cc3)cc2O[C@@H]1CN(C)C(=O)Nc1ccccc1F", "inhibition": "0.371%"}
{"compound": "CCC(=O)Nc1ccc2c(c1)OC[C@@H](C)N(CC1CC1)C[C@H](C)[C@H](OC)CN(C)C2=O", "inhibition": "0.102%"}
